Results with a measured potency or affinity are listed apart. Results filed as inconclusive are left out. Unmarked numbers belong to inactive results. Activity calls are given as the source filed them.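 How the source made its calls: active means signal loss with fitted half-maximal concentration at or below twice the top valid tested dose in every test run; inconclusive means runs disagree, flat 30 to 70% signal loss, or poor fit; inactive means all runs flat, opposite direction, or potency beyond limit.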

The nature of this experiment: HEK293T cytotoxicity, dose response, cytotoxicity control for miR-122 modulator project, cell-based, inhibitor set, cherry-pick, set 2 (AID 720697).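 Further: 0% = median of neutral control wells and -100% = MG132 positive control wells.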 The settings on record: HEK293T viability, CellTiter-Glo luminescence, 48 h; series mostly up to 26 µM.
Regarding `CN1C(=O)c2cc(NC(=O)c3cccs3)ccc2OC[C@H]2O[C@@H](CC(=O)NCCN3CCCCC3)CC[C@H]21`, the result was inactive.

On to `Cc1cc(C(=O)Nc2ccc3c(c2)C(=O)N(C)[C@@H]2CC[C@@H](CC(=O)N[C@H](C)c4ccccc4)O[C@H]2CO3)no1`, for which the compound was classed as inactive. As to `CNC(=O)C[C@H]1CC[C@@H]2[C@H](COc3ccc(NC(=O)c4cccc(OC)c4)cc3C(=O)N2C)O1`, the compound was called inactive. As to `COc1ccc(-c2ccc(C#N)c(OC(=O)c3c(Cl)cccc3Cl)n2)cc1`, the activity change, negative = cytotoxicity was -5.32% [at 6 µM].

For `CCCNC(=O)C[C@H]1CC[C@H]2[C@@H](COc3ccc(NC(=O)c4cc(F)cc(F)c4)cc3C(=O)N2C)O1`, the compound was called inactive.

With `CC(C)(C)c1cc(NCCCn2ccnc2)n2ncc(-c3ccc(Cl)cc3)c2n1`, the outcome was inactive. On the same count and under the same terms, then `CCS(=O)(=O)Nc1ccc2c(c1)C(=O)N(C)C[C@@H](OC)[C@H](C)CN(CC1CCCC1)[C@H](C)CO2`, with “inactive”; and `CN1C(=O)c2cc(NC(=O)Nc3ccccc3F)ccc2OC[C@@H]2O[C@@H](CC(=O)NCc3ccc(-c4ccccc4)cc3)CC[C@H]21`, with “inactive”. For the compound `CC(=O)N1[C@H](CN(C(=O)c2ccc(F)cc2)C(C)C)[C@@H](c2ccccc2)[C@@H]1CO`, the outcome was inactive. As to `CNC(=O)c1nc(C)n(-c2cc(Cl)cc(Cl)c2)n1`, the activity change, negative = cytotoxicity is 4.99% [at 6 µM]. `C[C@H]1CN([C@@H](C)CO)C(=O)c2cc(C#CC3CCCC3)cnc2O[C@H]1CN(C)C(=O)Cc1ccccn1`: the call was inactive. On the same count and under the same terms, then `COC(=O)C[C@H]1CC[C@H]2[C@H](COc3ccc(NC(=O)NC(C)C)cc3C(=O)N2C)O1`, with “inactive”. As for `O=C(Nc1ccccc1)N1CCCCN2[C@@H](CO)[C@H](c3ccc(C4=CCCCC4)cc3)[C@@H]2C1`, the outcome was inactive.

For the compound `Cc1cc(C(=O)N/N=C/c2cc(Br)ccc2OC(=O)c2ccccc2)n[nH]1`, the compound was called inactive. `CCCCC(=O)OCC(=O)c1[nH]c(C)c(C(=O)OCC)c1C`: the compound was called inactive. Turning to `Cc1ccc(S(=O)(=O)Nc2ccc3c(c2)C(=O)N(C)[C@@H]2CC[C@H](CC(=O)NCCc4ccncc4)O[C@@H]2CO3)cc1`, the outcome was inactive. As for `Cc1ccccc1-c1ccc([C@@H]2[C@H](CO)N3CCCCN(C(=O)Nc4cccc(F)c4)C[C@@H]23)cc1`, the call was inactive. For the compound `CN(C[C@H]1N[C@@H](CO)[C@@H]1c1ccc(C2=CCCC2)cc1)C(=O)c1ccc(F)cc1`, the compound was called inactive. For `C[C@@H]1CN([C@H](C)CO)C(=O)c2cccc(NC(=O)c3ccc(-c4nccs4)cc3)c2O[C@H]1CN(C)S(=O)(=O)c1ccc(F)cc1`, the result was inactive. For the compound `O=C(N/N=C/c1ccco1)c1cccc(N2CCCC2=O)c1`, the call was inactive.

For the compound `COc1ccccc1CNc1nc(Nc2ccccc2Cl)c2sccc2n1`, the outcome was inactive. `COC(=O)C[C@H]1CC[C@@H]2[C@@H](COc3ccc(NC(=O)c4ccc(F)c(F)c4)cc3C(=O)N2C)O1`: the outcome was inactive. Take `COc1ccc(C#Cc2ccc3c(c2)O[C@@H](CN(C)C(=O)CN2CCOCC2)[C@@H](C)CN([C@H](C)CO)S3(=O)=O)cc1`: the result was inactive. As for `O=C(Nc1nc(-c2cc3ccccc3o2)cs1)c1ccc(S(=O)(=O)N2CCCC2)cc1`, the result was inactive. As for `COc1ccc(-c2c(C)nn3c(N)c(-c4ccccc4)cnc23)cc1OC`, the compound was called inactive. For `Cc1nn(C)cc1NC(=O)C[C@@H]1CC[C@@H]2[C@H](COc3ccc(NC(=O)Nc4cccc(Cl)c4)cc3C(=O)N2C)O1`, the result was inactive.

For the compound `Cc1cccc(NC(=O)c2sc3nc(-c4ccc(F)cc4)cn3c2C)n1`, the compound was called inactive.

On to `C/C=C/c1ccc([C@H]2[C@@H](CO)N(C(=O)C3CC3)[C@H]2CN(C)C(=O)CC2CC2)cc1`, for which the call was inactive. Turning to `CN1C(=O)c2cc(NS(=O)(=O)c3cccc(F)c3)ccc2OC[C@@H]2O[C@@H](CC(=O)O)CC[C@@H]21`, the compound was classed as inactive. For `CCC(=O)N1[C@H](CO)[C@H](c2ccccc2)[C@@H]1CN(C(C)C)S(C)(=O)=O`, the call was inactive. On the same count and under the same terms, then `Cc1ccc(-c2noc(CCC(=O)Nc3ccccc3C)n2)cc1`, with “inactive”; and `CCC(=O)Nc1ccc2c(c1)C(=O)N(C)[C@@H]1CC[C@H](CC(=O)Nc3cccc(OC)c3)O[C@@H]1CO2`, with “inactive”. In the case of `COCCN(C[C@H]1[C@H](c2ccccc2)[C@@H](CO)N1C(=O)C1CCC1)C(C)=O`, the outcome was inactive. On the same count and under the same terms, then `CCOC(=O)c1nc(C)n(-c2ccc(Cl)cc2Cl)n1`, with “inactive”; and `CN1C(=O)c2cc(NC(=O)c3cccc(F)c3)ccc2OC[C@H]2O[C@@H](CC(=O)NC3CCC3)CC[C@H]21`, with “inactive”.

For the origin of these results see PubChem BioAssay AID720697 (Broad Institute, 2013).
